The results in this text go back to ChEMBL document CHEMBL1961873, “Compounds: GSK PKIS; Assays: Nanosyn kinase panel” (2012).

For experiment [1], the target named is MAP/microtubule affinity-regulating kinase 3 (Homo sapiens) (UniProt P27448). The note with it: at 1 µM.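 Note: reported values are averaged percent inhibition of MARK3.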
The target of experiment [2] is T1, MAP/microtubule affinity-regulating kinase 4 (Homo sapiens) (UniProt Q96L34).
T1 sequence (whole entry): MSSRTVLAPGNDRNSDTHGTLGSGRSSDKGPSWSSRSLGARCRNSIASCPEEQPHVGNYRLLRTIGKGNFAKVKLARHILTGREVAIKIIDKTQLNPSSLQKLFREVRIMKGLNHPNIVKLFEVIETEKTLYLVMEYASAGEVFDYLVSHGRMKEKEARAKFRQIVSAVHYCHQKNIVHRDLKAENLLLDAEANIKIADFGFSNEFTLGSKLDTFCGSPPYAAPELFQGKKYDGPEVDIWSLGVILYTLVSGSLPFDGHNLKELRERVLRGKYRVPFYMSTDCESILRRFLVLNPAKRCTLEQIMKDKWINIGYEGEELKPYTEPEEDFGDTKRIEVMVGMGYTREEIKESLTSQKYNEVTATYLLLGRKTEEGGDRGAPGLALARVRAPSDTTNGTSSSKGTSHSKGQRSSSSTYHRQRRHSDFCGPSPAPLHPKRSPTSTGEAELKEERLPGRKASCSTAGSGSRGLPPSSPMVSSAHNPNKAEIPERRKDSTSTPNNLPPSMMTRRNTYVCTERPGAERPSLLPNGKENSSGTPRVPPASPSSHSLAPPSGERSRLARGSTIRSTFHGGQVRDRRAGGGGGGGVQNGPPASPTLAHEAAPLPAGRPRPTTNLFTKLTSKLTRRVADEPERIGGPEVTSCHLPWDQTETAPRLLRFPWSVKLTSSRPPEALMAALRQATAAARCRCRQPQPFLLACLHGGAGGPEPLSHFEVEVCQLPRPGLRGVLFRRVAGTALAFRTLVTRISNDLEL
The note with it: at 0.1 µM.

Experiment [3] deals with T1, MAP/microtubule affinity-regulating kinase 4 (Homo sapiens). The note with it: at 1 µM.
For experiment [4], the target named is Maternal embryonic leucine zipper kinase (Homo sapiens) (UniProt Q14680). As to conditions: at 0.1 µM.
For experiment [5] the target is unchanged. The note with it: at 1 µM.
The target in experiment [6] is MAP kinase-interacting serine/threonine-protein kinase 1 (Homo sapiens) (UniProt Q9BUB5). As to conditions: at 0.1 µM.
The target is the same in experiment [7]. The note with it: at 1 µM.
The target in experiment [8] is MAP kinase-interacting serine/threonine-protein kinase 2 (Homo sapiens) (UniProt Q9HBH9). The note with it: at 0.1 µM.
Experiment [9] shares this target. The note with it: at 1 µM.
The target in experiment [10] is Serine/threonine-protein kinase MARK2 (Homo sapiens) (UniProt Q7KZI7). As to conditions: at 0.1 µM.
Experiment [11] shares this target. The note with it: at 1 µM.
In experiment [12] the target is PAS domain-containing serine/threonine-protein kinase (Homo sapiens) (UniProt Q96RG2). As to conditions: at 0.1 µM.
For experiment [13] the target is unchanged. The note with it: at 1 µM.
Experiment [14] deals with Phosphorylase b kinase gamma catalytic chain, skeletal muscle/heart isoform (Homo sapiens) (UniProt Q16816). The note with it: at 0.1 µM.
For experiment [15] the target is unchanged. As to conditions: at 1 µM.
The target in experiment [16] is T2, Phosphorylase b kinase gamma catalytic chain, liver/testis isoform (Homo sapiens) (UniProt P15735).
T2 sequence (whole entry): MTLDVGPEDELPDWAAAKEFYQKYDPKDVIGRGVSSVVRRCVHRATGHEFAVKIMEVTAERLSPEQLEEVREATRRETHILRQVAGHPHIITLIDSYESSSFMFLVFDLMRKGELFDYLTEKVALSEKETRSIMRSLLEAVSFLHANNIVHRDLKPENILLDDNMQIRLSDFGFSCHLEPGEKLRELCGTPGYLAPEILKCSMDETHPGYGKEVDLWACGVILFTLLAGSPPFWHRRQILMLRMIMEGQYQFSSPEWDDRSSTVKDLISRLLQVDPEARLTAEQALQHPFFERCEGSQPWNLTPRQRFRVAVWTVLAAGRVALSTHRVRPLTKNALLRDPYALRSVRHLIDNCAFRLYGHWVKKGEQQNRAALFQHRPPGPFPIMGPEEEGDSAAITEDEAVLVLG
As to conditions: at 0.1 µM.

The target in experiment [17] is T2, Phosphorylase b kinase gamma catalytic chain, liver/testis isoform (Homo sapiens). As to conditions: at 1 µM.
In experiment [18] the target is Serine/threonine-protein kinase pim-1 (Homo sapiens) (UniProt P11309). The note with it: at 0.1 µM.
Experiment [19] has the same target. The note with it: at 1 µM.
The target of experiment [20] is Serine/threonine-protein kinase pim-2 (Homo sapiens) (UniProt Q9P1W9). The note with it: at 0.1 µM.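 Note: reported value is the mean percent inhibition of PIM2, measured in the GSK PKIS kinase inhibitor set screen.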
Chain of Serine/threonine-protein kinase pim-2 (Homo sapiens) (Q9P1W9 whole entry, looked up): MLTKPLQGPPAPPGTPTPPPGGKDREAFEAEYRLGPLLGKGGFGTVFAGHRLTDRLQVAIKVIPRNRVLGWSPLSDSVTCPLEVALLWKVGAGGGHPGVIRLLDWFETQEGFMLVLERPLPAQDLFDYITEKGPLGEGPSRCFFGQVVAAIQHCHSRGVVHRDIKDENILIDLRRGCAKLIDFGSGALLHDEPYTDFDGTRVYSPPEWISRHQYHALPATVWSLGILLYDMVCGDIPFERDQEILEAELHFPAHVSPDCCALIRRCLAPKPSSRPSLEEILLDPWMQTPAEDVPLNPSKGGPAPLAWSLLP

Chain of Serine/threonine-protein kinase MARK2 (Homo sapiens) (Q7KZI7 whole entry): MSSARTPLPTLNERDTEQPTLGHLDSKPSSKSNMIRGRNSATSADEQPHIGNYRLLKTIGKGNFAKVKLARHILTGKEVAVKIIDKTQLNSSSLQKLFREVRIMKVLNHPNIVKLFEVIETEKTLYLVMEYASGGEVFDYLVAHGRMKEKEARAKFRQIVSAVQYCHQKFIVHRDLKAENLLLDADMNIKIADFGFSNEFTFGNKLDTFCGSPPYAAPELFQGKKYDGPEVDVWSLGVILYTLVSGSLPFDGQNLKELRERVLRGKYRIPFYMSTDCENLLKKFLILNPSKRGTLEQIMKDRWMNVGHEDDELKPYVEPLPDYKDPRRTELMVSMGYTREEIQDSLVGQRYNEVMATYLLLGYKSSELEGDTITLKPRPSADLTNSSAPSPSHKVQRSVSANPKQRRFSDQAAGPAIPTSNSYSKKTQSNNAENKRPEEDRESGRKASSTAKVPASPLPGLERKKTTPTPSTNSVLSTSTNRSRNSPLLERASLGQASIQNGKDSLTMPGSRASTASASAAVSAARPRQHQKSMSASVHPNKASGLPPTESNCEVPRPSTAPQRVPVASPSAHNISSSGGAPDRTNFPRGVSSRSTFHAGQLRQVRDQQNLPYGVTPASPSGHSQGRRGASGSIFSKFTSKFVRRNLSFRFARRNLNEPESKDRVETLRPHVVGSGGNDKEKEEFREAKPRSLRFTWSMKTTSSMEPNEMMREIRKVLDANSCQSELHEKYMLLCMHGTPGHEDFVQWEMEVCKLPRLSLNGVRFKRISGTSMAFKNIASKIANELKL
Chain of Phosphorylase b kinase gamma catalytic chain, skeletal muscle/heart isoform (Homo sapiens) (Q16816 whole entry, looked up, canonical isoform): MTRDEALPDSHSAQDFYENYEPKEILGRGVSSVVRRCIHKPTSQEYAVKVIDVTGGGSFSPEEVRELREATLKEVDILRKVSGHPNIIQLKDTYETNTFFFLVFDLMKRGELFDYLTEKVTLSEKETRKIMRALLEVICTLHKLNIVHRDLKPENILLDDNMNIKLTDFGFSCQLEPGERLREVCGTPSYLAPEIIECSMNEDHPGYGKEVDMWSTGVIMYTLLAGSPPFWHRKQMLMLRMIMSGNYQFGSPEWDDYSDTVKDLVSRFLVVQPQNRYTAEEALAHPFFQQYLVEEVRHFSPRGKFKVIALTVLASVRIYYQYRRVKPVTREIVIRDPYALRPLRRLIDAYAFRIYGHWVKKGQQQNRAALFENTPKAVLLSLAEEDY
Chain of MAP/microtubule affinity-regulating kinase 3 (Homo sapiens) (P27448 whole entry, looked up): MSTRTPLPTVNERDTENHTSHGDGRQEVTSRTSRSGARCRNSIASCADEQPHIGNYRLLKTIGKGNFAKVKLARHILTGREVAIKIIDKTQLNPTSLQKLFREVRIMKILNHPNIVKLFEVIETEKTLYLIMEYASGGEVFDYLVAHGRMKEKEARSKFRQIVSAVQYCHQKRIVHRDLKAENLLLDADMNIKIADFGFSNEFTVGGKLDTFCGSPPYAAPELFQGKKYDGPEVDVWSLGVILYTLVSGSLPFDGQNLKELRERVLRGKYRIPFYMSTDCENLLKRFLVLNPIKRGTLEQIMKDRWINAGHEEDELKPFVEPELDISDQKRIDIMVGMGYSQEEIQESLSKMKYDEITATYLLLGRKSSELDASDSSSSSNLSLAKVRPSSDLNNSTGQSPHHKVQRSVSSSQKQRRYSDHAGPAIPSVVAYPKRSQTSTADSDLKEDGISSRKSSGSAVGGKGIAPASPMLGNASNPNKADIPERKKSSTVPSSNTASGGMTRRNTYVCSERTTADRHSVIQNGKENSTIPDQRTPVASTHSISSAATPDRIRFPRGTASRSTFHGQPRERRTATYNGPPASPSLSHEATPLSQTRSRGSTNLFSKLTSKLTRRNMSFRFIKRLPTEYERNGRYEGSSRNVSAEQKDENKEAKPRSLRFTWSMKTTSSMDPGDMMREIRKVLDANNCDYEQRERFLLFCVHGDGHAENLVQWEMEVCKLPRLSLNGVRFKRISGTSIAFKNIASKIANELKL
Chain of Maternal embryonic leucine zipper kinase (Homo sapiens) (Q14680 whole entry, looked up): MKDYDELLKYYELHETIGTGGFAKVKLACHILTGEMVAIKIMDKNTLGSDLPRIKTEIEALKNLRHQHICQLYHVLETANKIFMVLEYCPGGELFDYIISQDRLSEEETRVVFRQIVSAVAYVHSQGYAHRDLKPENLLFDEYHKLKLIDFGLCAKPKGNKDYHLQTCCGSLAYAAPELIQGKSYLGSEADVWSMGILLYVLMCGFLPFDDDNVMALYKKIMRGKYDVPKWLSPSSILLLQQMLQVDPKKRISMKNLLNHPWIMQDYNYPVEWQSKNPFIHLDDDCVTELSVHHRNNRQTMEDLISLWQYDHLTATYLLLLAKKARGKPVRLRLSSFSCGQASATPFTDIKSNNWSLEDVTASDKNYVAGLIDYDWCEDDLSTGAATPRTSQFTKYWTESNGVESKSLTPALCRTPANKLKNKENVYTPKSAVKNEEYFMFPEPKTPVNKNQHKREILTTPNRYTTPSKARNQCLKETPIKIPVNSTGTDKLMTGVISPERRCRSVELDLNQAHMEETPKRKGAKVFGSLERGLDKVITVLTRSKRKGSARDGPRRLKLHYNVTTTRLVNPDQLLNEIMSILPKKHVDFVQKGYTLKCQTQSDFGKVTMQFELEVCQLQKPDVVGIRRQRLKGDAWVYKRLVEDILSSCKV
Chain of MAP kinase-interacting serine/threonine-protein kinase 1 (Homo sapiens) (Q9BUB5 whole entry, looked up): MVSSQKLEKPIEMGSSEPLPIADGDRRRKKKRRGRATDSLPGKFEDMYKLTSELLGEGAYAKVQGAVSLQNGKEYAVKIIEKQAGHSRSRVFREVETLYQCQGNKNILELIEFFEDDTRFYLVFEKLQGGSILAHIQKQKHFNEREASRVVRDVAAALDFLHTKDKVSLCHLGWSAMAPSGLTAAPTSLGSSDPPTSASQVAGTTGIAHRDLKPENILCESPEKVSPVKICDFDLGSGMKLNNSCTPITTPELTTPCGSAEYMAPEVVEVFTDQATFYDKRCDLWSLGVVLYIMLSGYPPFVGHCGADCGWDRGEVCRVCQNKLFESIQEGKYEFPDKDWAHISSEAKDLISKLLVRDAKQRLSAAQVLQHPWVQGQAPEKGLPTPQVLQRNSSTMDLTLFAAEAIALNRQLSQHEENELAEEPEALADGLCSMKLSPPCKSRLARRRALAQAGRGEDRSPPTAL
Chain of PAS domain-containing serine/threonine-protein kinase (Homo sapiens) (Q96RG2 whole entry, the tested form may be a part): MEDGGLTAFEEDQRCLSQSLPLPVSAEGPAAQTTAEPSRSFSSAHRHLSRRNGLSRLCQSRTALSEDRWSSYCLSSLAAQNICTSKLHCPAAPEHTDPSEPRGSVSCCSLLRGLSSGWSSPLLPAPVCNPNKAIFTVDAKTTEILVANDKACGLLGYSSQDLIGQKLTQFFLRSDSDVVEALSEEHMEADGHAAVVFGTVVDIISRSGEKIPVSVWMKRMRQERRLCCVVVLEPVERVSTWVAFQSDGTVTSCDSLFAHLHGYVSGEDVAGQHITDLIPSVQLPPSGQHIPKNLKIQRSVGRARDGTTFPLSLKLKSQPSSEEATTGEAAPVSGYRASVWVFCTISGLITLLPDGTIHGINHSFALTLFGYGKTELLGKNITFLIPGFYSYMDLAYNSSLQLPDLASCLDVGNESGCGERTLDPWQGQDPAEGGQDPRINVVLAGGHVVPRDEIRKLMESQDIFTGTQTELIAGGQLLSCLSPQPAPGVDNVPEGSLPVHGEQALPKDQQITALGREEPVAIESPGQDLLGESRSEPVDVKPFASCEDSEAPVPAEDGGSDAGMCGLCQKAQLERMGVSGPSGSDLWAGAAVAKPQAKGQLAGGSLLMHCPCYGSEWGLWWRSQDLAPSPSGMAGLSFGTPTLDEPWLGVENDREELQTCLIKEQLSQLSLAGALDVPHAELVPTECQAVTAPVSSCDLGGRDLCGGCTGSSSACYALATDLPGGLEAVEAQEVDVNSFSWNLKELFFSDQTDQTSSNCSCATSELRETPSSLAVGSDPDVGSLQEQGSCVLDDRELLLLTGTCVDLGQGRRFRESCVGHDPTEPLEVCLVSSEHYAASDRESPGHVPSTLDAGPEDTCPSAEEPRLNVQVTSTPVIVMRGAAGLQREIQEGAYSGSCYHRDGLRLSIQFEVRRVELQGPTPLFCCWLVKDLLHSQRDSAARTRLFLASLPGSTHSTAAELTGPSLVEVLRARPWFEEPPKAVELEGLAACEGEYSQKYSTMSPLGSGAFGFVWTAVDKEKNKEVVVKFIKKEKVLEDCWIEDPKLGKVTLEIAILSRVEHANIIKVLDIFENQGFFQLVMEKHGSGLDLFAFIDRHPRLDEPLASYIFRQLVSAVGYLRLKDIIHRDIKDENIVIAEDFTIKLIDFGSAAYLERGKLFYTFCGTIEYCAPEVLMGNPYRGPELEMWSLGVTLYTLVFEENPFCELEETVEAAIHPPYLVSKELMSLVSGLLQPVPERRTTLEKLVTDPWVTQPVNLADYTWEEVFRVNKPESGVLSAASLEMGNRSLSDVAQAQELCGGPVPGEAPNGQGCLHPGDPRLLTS
Chain of Serine/threonine-protein kinase pim-1 (Homo sapiens) (P11309 whole entry, looked up): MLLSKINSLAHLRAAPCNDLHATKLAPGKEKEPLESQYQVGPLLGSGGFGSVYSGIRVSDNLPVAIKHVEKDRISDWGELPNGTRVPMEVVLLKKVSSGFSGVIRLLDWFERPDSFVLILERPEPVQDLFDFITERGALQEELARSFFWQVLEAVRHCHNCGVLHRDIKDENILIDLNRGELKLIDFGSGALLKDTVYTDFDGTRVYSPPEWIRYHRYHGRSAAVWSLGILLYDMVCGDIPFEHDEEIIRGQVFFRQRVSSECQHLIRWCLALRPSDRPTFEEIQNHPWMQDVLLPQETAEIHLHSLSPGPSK

`Cc1ccc2c(c1)/C(=N/Nc1ccc(S(N)(=O)=O)cc1)C(=O)N2`: the inhibition – broadly, the drop in the measured response relative to a control, in per cent – in experiment [1] is 3.82%; in experiment [2] it was 1.51%; in experiment [3], 7.46%; in experiment [4], -0.41%; in experiment [5], 6.27%; in [6] it was 0.02%. The inhibition in [7] was 0.54%; in experiment [8], -0.44%; in experiment [9] it was 0%; in [10] it was -0.42%; in experiment [11] it was 4.44%; in experiment [12], 0.38%. Besides, the inhibition was found to be 0.32% in experiment [13]; 1.32% in experiment [14]; 11% in experiment [15]; 1.11% in [16]; 0.07% in experiment [17]; 0.77% in experiment [18]. Further, the values for the inhibition in experiment [19] and in [20] were 0.99% and 0.28%, respectively.
Take `CN(C)CCCn1c(-c2nonc2N)nc2cnccc21`: the inhibition in experiment [1] was determined as 3.45%; in [2] it was 2.41%; in experiment [3], 3.46%; in [4] it was 6.89%; in experiment [5], 20.1%; in experiment [6], 1.87%. The inhibition was 5.5% in experiment [7]; 0.54% in [8]; -0.09% in [9]; 1.6% in experiment [10]; 2.24% in experiment [11]; -0.11% in experiment [12]. The inhibition in experiment [13] is -0.83%; in [14] it was 2.33%; in [15], 2.88%; in experiment [16] it was 4.54%; in [17], 2.43%; in experiment [18], 2.81%. Further, the inhibition is 18.9% in experiment [19] and -0.04% in experiment [20].
Turning to `Cc1cc(Cl)cc2c1NC(=O)C2=NNc1ccc(S(N)(=O)=O)cc1`, the inhibition in experiment [1] was 1.21%; in experiment [2], -0.63%; in [3], -0.34%; in experiment [4], 0.8%; in experiment [5], 0.86%; in experiment [6], 1.47%. For the same compound, the inhibition in experiment [7] is 6.58%; in [8], 1.41%; in [9], 4.45%; in [10], 0.48%; in experiment [11] it was -0.15%; in experiment [12] it was 0.48%. For the same compound, the inhibition stood at 1.94% in experiment [13]; 3.63% in experiment [14]; 6.02% in experiment [15]; 2.58% in experiment [16]; 5.19% in [17]; 0.03% in experiment [18]. Also, the values for the inhibition in [19] and in [20] were 1.28% and -0.12%, respectively.
Consider `Cc1ccc2c(-c3ccnc(Nc4ccc5c(c4)OCCO5)n3)c(-c3ccc(C(F)(F)F)cc3)nn2n1`, for which the inhibition is 5.36% in [1]; 1.96% in [2]; 3.07% in experiment [3]; -1.46% in experiment [4]; 0.19% in experiment [5]; 0.37% in experiment [6]. The inhibition was -0.05% in experiment [7]; 0.66% in [8]; 1.73% in experiment [9]; -0.06% in [10]; 2.02% in experiment [11]; 1.16% in experiment [12]. The inhibition in [13] is 1.48%; in experiment [14] it was 3.21%; in experiment [15] it was 1.99%; in experiment [16], 1.58%; in [17], 1.14%; in experiment [18], -0.32%. For the same compound, the inhibition in [19] worked out at 0.3%; in experiment [20], 0.44%.
In the case of `COc1ccc(-c2nn3ncccc3c2-c2ccnc(Nc3cccc(C(F)(F)F)c3)n2)cc1`, the inhibition was determined as 3.49% in experiment [1]; 1.29% in experiment [2]; 1.74% in experiment [3]; 2.53% in [4]; 1.64% in [5]; 1.88% in [6]. Moreover, the inhibition was 3.34% in experiment [7]; 0.77% in experiment [8]; 1.76% in experiment [9]; -0.74% in experiment [10]; 1.37% in experiment [11]; 0.84% in experiment [12]. The inhibition came out at 0.1% in [13]; 3.78% in experiment [14]; 4.58% in experiment [15]; 4.42% in experiment [16]; 4.66% in experiment [17]; 0.05% in experiment [18]. Further, the inhibition came out at 0.66% in [19] and 0.02% in experiment [20].
In the case of `CN(C)C(=O)O[C@@H]1CN[C@@H](C#Cc2cc3ncnc(Nc4ccc(OCc5cccc(F)c5)c(Cl)c4)c3s2)C1`, the inhibition in experiment [1] is -0.12%; in experiment [2] it was 0.74%; in [3], 1.37%; in [4], -0.39%; in experiment [5], 3.35%; in [6], 0.76%. Moreover, the inhibition in experiment [7] is 3.62%; in [8] it was 0.4%; in [9], 5.87%; in experiment [10], 0.66%; in experiment [11] it was 1.06%; in experiment [12], -0.1%. The inhibition is -0.12% in experiment [13]; 0.51% in experiment [14]; -3.21% in [15]; 1.07% in experiment [16]; -1.09% in experiment [17]; 1.41% in experiment [18]. In addition, the inhibition in [19] is 0.48%; in [20], 0.15%.
As for `C[C@@H](Oc1cc(-n2cnc3ccc(OC[C@@H](O)CO)cc32)sc1C(N)=O)c1ccccc1Cl`, the inhibition in experiment [1] is 5.81%; in experiment [2], 1.02%; in experiment [3], 5.24%; in [4], -2.58%; in experiment [5], 3.21%; in [6] it was -0.74%. Moreover, the inhibition in experiment [7] was 2.69%; in [8] it was 0.15%; in experiment [9], 2.94%; in experiment [10] it was -0.27%; in [11], 4.76%; in experiment [12], 0.26%. In addition, the inhibition in [13] is 1.99%; in experiment [14], 0.98%; in experiment [15], 4.08%; in experiment [16] it was -2.13%; in experiment [17] it was -1.44%; in [18], 2.14%. In addition, the values for the inhibition in experiment [19] and in [20] were 19.1% and -0.13%, respectively.
